Shown are actives, neighbours in structure and some others; about 2.1% of the full set was active somewhere.
RN4220 kill: growth inhibition of S. aureus RN4220, primary screen, OD600. actives 0.33% (n = 330,000). inhibition, % (test concentration not listed). AID 1259311, 2017. 16 h; in the data active = inhibition above about 85%
PrPC TRFRET: inhibitors of human cell surface prion protein PrPC, primary screen, cell-based, TR-FRET; Major prion protein (Homo sapiens), P04156; TR-FRET read-out; inhibition, % at 13.8 µM; actives 0.43% (n = 370,000); in the data active = inhibition above about 24%
PrP UTR inh: inhibition of PrP 5' UTR reporter expression; actives 0.35% (n = 340,000); cell-based PrP 5' UTR mRNA reporter, plate reader; inhibition, % (concentration not given with the values); in the data active = inhibition above about 52%
CCHFV vOTU inh: CCHFV vOTU protease inhibitors, primary screen, biochemical, Pep-AMC substrate, fluorescence; Crimean-Congo hemorrhagic fever virus L polyprotein viral ovarian tumor (vOTU) protease …; inhibition, % at 11.5 µM; actives 0.55% (n = 370,000); AID 651958, 2012; in the data active = inhibition above about 30%
PfHsp40 rescue: rescue of yeast from PfHsp40 toxicity, primary screen, S. cerevisiae, ATP luminescence; growth rescue, % at 12.5 µM; actives 0.68% (n = 340,000); S. cerevisiae expressing PfHsp40, growth rescue; in the data active = growth rescue above about 28%, passing the limit was not always enough; inconclusive = no clear call, values can overlap the other calls;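 also: yeast W303a lacking pdr1 and pdr3 grown in galactose medium; growth measured after three days at 30 °C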
Sa ugtP lethal: growth inhibition of ugtP-null S. aureus, primary screen, RN4220 ugtP deletion, OD600. 16 h. growth inhibition, % (no concentration beside the values). actives 0.54% (n = 330,000). AID 1259309, 2017; in the data active = growth inhibition above about 68%
PrP UTR cherry: prion 5' UTR mRNA inhibition, cherry-pick retest; actives 48% (n = 1,100); shares compounds with PrP UTR inh; inhibition, % at 2.5 µM; cell-based prion protein 5' UTR reporter, plate reader; in the data active = inhibition above about 54%; inconclusive = no clear call, values can overlap the other calls
Large screens that a line does not name were inactive (follow-up assays come after a bar, where shown).

COc1cc(NN=Cc2ccccc2O)ncn1	none (no result: PrPC TRFRET, PrP UTR inh, CCHFV vOTU inh, PfHsp40 rescue)
Cn1c2ccccc2c(=O)c2cc(C#CC3(O)CCCCC3)ccc21	PrP UTR inh 65 | PrP UTR cherry inactive
CC(Oc1ccc(F)cc1)C(O)CCN(C)C (stereo unspecified)	PrP UTR inh 74 | PrP UTR cherry inactive
COc1ccc(OC)c(C=NNc2nccs2)c1	none (no result: PrPC TRFRET, PrP UTR inh, CCHFV vOTU inh, PfHsp40 rescue)
Cc1c(NS(=O)(=O)c2ccc(C(=O)NCc3ccccc3)cc2)c(=O)n(-c2ccccc2)n1C	PrP UTR inh 56 | PrP UTR cherry inactive
CCCC(=O)Nc1ccc(C(=O)NNC(=S)NC(=O)c2cccs2)cc1	none
Cc1cc2sc3ccc(C#CC4(O)CCCCC4)cc3c(=O)c2cc1C	PrP UTR inh 92 | PrP UTR cherry 93
CC(=O)Nc1cccc(C(=O)O)n1	PrP UTR inh 88 | PrP UTR cherry inactive
COc1ccc(C(CNC(=O)C(CCSC)NC(=O)c2ccccc2Cl)N2CCCC2)cc1 (stereo unspecified)	none
CCN(CC)S(=O)(=O)c1ccc(N2CCOCC2)c(NC(=O)c2cccc3ccccc23)c1	none
COc1ccc(Cl)cc1C(=O)CSc1nnnn1C1CCCCC1	none
COc1cccc(C=NNc2nccnc2Cl)c1O	none (no result: PrPC TRFRET, PrP UTR inh, CCHFV vOTU inh, PfHsp40 rescue)
Cc1ccc2nc(NC(=O)c3ccco3)sc2c1	PrP UTR inh 59 | PrP UTR cherry inactive
COC(=O)c1ccc2c(c1)c(-c1ccccc1)c(-c1ccccc1)n2C	PrP UTR inh 85 | PrP UTR cherry inactive
COc1ccc(C(=O)NCCCNC(=O)c2cc3ccccc3[nH]2)cc1OC	PrP UTR inh 78 | PrP UTR cherry inactive
O=C(CC(Nc1ccc(Cl)cc1Cl)C(=O)O)c1ccccc1 (stereo unspecified)	PrP UTR inh 63 | PrP UTR cherry inactive
COc1ccc(CCc2cc(OC)c(OC)c(OC)c2)cc1	PrP UTR inh 57 (no result: RN4220 kill, Sa ugtP lethal) | PrP UTR cherry 88
Cc1ccc(C=NN=C2SCC(=O)N2CC2CC2)cc1	none (no result: PrPC TRFRET, PrP UTR inh, CCHFV vOTU inh, PfHsp40 rescue)
COC(=O)CC=N/N=C1/NC(=O)/C(=C/C(=O)O)S1	none (no result: PrPC TRFRET, PrP UTR inh, CCHFV vOTU inh, PfHsp40 rescue)
O=C(Cc1c(F)cccc1Cl)NN=Cc1cccnc1	none (no result: PrPC TRFRET, PrP UTR inh, CCHFV vOTU inh, PfHsp40 rescue)
COc1ccc2nc(C)cc(SCC(=O)NN=Cc3ccccc3)c2c1	none (no result: PrPC TRFRET, PrP UTR inh, CCHFV vOTU inh, PfHsp40 rescue)
Cc1cc(-c2ccccc2)n(-c2cc(N/N=C/c3ccccc3O)ncn2)n1	PrP UTR inh 76, PfHsp40 rescue 582 (no result: RN4220 kill, Sa ugtP lethal) | PrP UTR cherry 90
Cc1ccc(NCC(=O)NN=Cc2ccc(-c3cccc(C(F)(F)F)c3)o2)cc1	none (no result: PrPC TRFRET, PrP UTR inh, CCHFV vOTU inh, PfHsp40 rescue)
Cc1cccc(N(NC(=O)C(C)(C)O)C(=O)c2ccccc2)c1	PrP UTR inh 67 | PrP UTR cherry inactive
COc1ccc(C(=O)NN=C2CCCC2)cc1OC	none
CCOc1ccc(S(=O)(=O)NN=C2CC(c3ccccc3)Oc3ccccc32)cc1 (stereo unspecified)	none (no result: PrPC TRFRET, PrP UTR inh, CCHFV vOTU inh, PfHsp40 rescue)
O=C(NN=Cc1ccc(Br)s1)c1ccncc1	none (no result: PrPC TRFRET, PrP UTR inh, CCHFV vOTU inh, PfHsp40 rescue)
O=C1C=C(c2cc3ccccc3s2)CC(c2ccc(F)cc2)C1 (stereo unspecified)	none (no result: PrPC TRFRET, PrP UTR inh, CCHFV vOTU inh, PfHsp40 rescue)
CCNc1ccc(Br)cc(C(=O)/C=C/c2ccc(Cl)cc2)c1=O	none (no result: PrPC TRFRET, CCHFV vOTU inh)
COC(=O)CN1C(=O)C2C(C=Cc3ccccc3)N3C(=O)CN(Cc4ccccc4)C(=O)[C@@]3(C)C2C1=O (stereo partly specified)	none (no result: PrPC TRFRET, PrP UTR inh, CCHFV vOTU inh, PfHsp40 rescue)
COc1cc(C=NNC(=O)CCC(=O)Nc2ccc(Br)cc2)ccc1O	none (no result: PrPC TRFRET, PrP UTR inh, CCHFV vOTU inh, PfHsp40 rescue)
CCOC(=O)c1c(C)[nH]c(C(=O)N/N=C/c2ccc(Br)cc2)c1C	PrP UTR inh 55 (no result: RN4220 kill, Sa ugtP lethal) | PrP UTR cherry 88
Cc1ccc([N+](=O)[O-])c(OCCN2C(=O)NC(C)(C)C2=O)c1	PrP UTR inh 53 | PrP UTR cherry inactive
COc1ccc(OC)c(-c2nnc3n2N=C(c2ccc(OC)c(OCC4CC4)c2)CS3)c1	PrP UTR inh 67 (no result: PrPC TRFRET, CCHFV vOTU inh) | PrP UTR cherry 93
Cc1ccc(CN2CCCCC(NC(=O)c3ccc(-c4ccccc4)cc3)C2=O)cc1 (stereo unspecified)	none (no result: RN4220 kill, PrP UTR inh, PfHsp40 rescue, Sa ugtP lethal)
CC(=NNC(=O)c1ccccc1)C(=O)O	none (no result: PrPC TRFRET, PrP UTR inh, CCHFV vOTU inh, PfHsp40 rescue)
Cc1ccccc1C(=O)N1CCN(c2ccc(NC(=O)c3ccc([N+](=O)[O-])o3)cc2)CC1	none
COc1ccccc1N1CCN(N=C(C)c2ccccc2O)CC1	none (no result: PrPC TRFRET, PrP UTR inh, CCHFV vOTU inh, PfHsp40 rescue)
NC(=NOC(=O)c1cccc(Cl)c1)c1cccnc1	none (no result: PrPC TRFRET, PrP UTR inh, CCHFV vOTU inh, PfHsp40 rescue)
COc1cc(C=CC(=O)N2CCCN(C(=O)C=Cc3cc(OC)c(OC)c(OC)c3)CC2)cc(OC)c1OC	none (no result: PrPC TRFRET, PrP UTR inh, CCHFV vOTU inh, PfHsp40 rescue)
COCCn1c(C)cc(C(=O)CSc2nnnn2C2CCCC2)c1C	PrP UTR inh 64 | PrP UTR cherry 57
COc1cc2ncnc(NCc3ccco3)c2cc1OC	none
C=C(C)C(=O)Nc1cccc(C2=NOC3(C2)CC(C(N)=O)N(C(=O)c2ccccc2C(=O)c2ccccc2)C3)c1 (stereo unspecified)	none (no result: PrPC TRFRET, PrP UTR inh, CCHFV vOTU inh, PfHsp40 rescue)
COCCn1c(C)cc(C(=O)COC(=O)c2cccc(O)c2)c1C	PrP UTR inh 83 | PrP UTR cherry 79
COCCn1c(C)cc(C(=O)CSc2nnc(C)s2)c1C	PrP UTR inh 57 | PrP UTR cherry 72
COc1cccc(C2/C(=C(\O)c3ccc4c(c3)OCCO4)C(=O)C(=O)N2CCCn2ccnc2)c1 (stereo unspecified)	none
CCN(CC)S(=O)(=O)c1ccc(N2CCOCC2)c(NC(=O)c2cc(-c3ccccn3)nc3ccccc23)c1	PrP UTR inh 66 | PrP UTR cherry inactive
Cc1cc(C(=O)CSc2nc(N)cc(=O)[nH]2)c(C)n1CC1CCCO1 (stereo unspecified)	none
COc1cccc(CNC(=O)c2ccc3c(c2)N(C)CCS3)c1OC	PrP UTR inh 59 | PrP UTR cherry inactive
CC(C)c1nnc(NC(=O)c2cccs2)s1	none
COc1ccc(C(CNC(=O)C(CCSC)NC(=O)c2ccccc2Cl)N2CCCCC2)cc1 (stereo unspecified)	PrP UTR inh 72 | PrP UTR cherry inactive
COc1ccc(OC)c(C2C3=C(N=c4sc(=Cc5cccc(O)c5)c(=O)n42)c2ccccc2CC3)c1 (stereo unspecified)	none (no result: PrPC TRFRET, PrP UTR inh, CCHFV vOTU inh, PfHsp40 rescue)
CN(C)c1ccc(C=C2C(=O)NC(=O)N(CCc3ccc(F)cc3)C2=O)cc1	none (no result: PrPC TRFRET, PrP UTR inh, CCHFV vOTU inh, PfHsp40 rescue)
O=C(C[n+]1ccccc1)NN=Cc1ccccc1[N+](=O)[O-]	none (no result: PrPC TRFRET, PrP UTR inh, CCHFV vOTU inh, PfHsp40 rescue)
Cc1nc(COC(=O)c2ccc(S(=O)(=O)N3CCCC3)cc2)cs1	PrP UTR inh 89 | PrP UTR cherry inactive
CCOC(=O)C1C2COc3ccc(Br)cc3C2N2C(=O)C(C)NC(=O)[C@@]12C (stereo partly specified)	none (no result: PrPC TRFRET, PrP UTR inh, CCHFV vOTU inh, PfHsp40 rescue)
O=C(Nc1cccc(S(=O)(=O)N2CCOCC2)c1)c1cnn2c(C(F)F)cc(-c3ccccc3)nc12	PrP UTR inh 80 | PrP UTR cherry inactive
CN(C)C=NC(=S)Nc1ccc(Cl)c(Cl)c1	none (no result: PrPC TRFRET, PrP UTR inh, CCHFV vOTU inh, PfHsp40 rescue)
O=c1cc(CO)oc(C(Nc2ccccn2)c2cccc(F)c2)c1O (stereo unspecified)	none
O=C(NCCc1ccccc1)c1ccc2c(c1)OCO2	PrP UTR inh 58 | PrP UTR cherry inconclusive
